Inconclusive results are not listed. The source made the active and inactive calls. Calls come from the whole dose curve; as a rule, active = well fitted activation curve with a large enough effect in the repeat runs; inconclusive = weak or mixed curves, or effect the other way; inactive = no such curve, though single readings can be large or run the other way.

These results are taken from PubChem BioAssay (Tox21).
% is set by controls: 0 for no effect and ±100 for the full control effect; potency is the fitted concentration of half-maximal effect.

The test is described as follows: qHTS assay to identify small molecule agonists of the retinoic acid receptor (RAR) signaling pathway (AID 1159553). The conditions noted are these: C3RL4 RARE luciferase reporter, agonist, 6 h; series mostly up to 73.3 µM; activation: at the top concentration. The text has this: National Center for Advancing Translational Sciences [NCATS] NIH Chemical Genomics Center [NCGC] U.S. Environmental Protection Agency [EPA] National Institutes of Environmental Health Sciences [NIEHS] National Toxicology Program [NTP] Assay overview: All-trans Retinoic acid (atRA) is the potent natural metabolite of retinol and plays an important role in normal embryonic development and maintenance of cellular phenotype in adult animals. atRA is the activating ligand for the retinoic acid receptors (RARs) which form heterodimers with retinoid X receptors (RXRs) on the retinoic acid response element (RARE). Through activation of the RAR/RXRs nuclear receptors, atRA regulates the transcription of a large number of protein-coding genes and regulatory RNAs. Intracellular levels of atRA are controlled by the retinol signaling pathway (RSP) that regulates the biosynthesis and catabolism of atRA to maintain physiological levels. Chemicals that interfere with the RSP can cause abnormal intracellular levels of atRA and therefore are potential developmental toxicants. To assess compounds for the potential adverse effect on embryonic development through interfering with retinol signaling, a cell-based RARE luciferase reporter gene assay was used. C3RL4 cell line (OARSA/CFSAN/FDA, Laurel, MD) was used to screen Tox21 10K compound library for identifying activators of the RSP.
Assay Protocol Summary: C3RL4 cells were seeded at 1,000/well in 5 uL of assay medium into white solid 1,536-well tissue culture plates (Greiner Bio-One North America Inc. Monroe, NC) using a Multidrop Combi (Thermo Scientific, Waltham, MA) dispenser. After incubation at 37 C and 5% CO2 for an overnight, 23 nL of compounds dissolved in DMSO, positive control or DMSO only were transferred by a Pintool station (Kalypsys, San Diego, CA). After 6 hr incubation at 37 C and 5% CO2, 5 uL of Amplite Luciferase reagent (AAT Bioquest Inc. Sunnyvale, CA) was added to each assay plate using a Flying Reagent Dispenser (FRD) (Aurora Discovery, San Diego, CA). Luminescence was quantified on a ViewLux plate reader (PerkinElmer, Waltham, MA) after 30 min incubation at room temperature.
As for `CN(C)CCc1c[nH]c2cccc(OP(=O)(O)O)c12`, the “activation” value is 0.0935% (inactive). Take `CCC1(CC)C(=O)C=CNC1=O`: the “activation” value was 0.528% (inactive).

Take `C=CC(=O)OCCN(C)C`: the “activation” value was 0.0472% (inactive). Consider `CC1NCCOC1c1ccccc1` (stereo not given), for which the “activation” value was 0.0362% (inactive).

In the case of `C/C=C/CC#N`, the “activation” value is -0.228% [at 94.8 µM] (inactive).

Turning to `CCC(C(N)=O)N1CCCC1=O` (stereo not given), the “activation” value is -0.509% (inactive). On to `CC1=C2[C@H]3OC(=O)[C@@H](C)[C@@H]3CC[C@@]2(C)C=CC1=O`, for which the “activation” value was 0.806% (inactive). Same read-out and setting: the same measure for `CCCOC(=O)Cc1ccc(OCC(=O)N(CC)CC)c(OC)c1`: 0.941% (inactive). In the case of `C[N+]1(C)CCCCC1`, the “activation” value is -0.126% (inactive). Turning to `CC(Cl)(Cl)Cl`, the “activation” value was -1.24% (inactive). Take `C=CCC1(C(C)CC)C(=O)NC(=O)NC1=O` (stereo not given): the “activation” value was 1.3% (inactive). Take `C=CCN1CC[C@]23CCCC[C@H]2[C@H]1Cc1ccc(O)cc13`: the “activation” value is -5.44% (inactive). Still for that read-out and setting: then `CCN(CC)C1CCCCC1`, with -0.224% (inactive). With `O=C1CC(=O)NC(=O)N1`, the “activation” value is -1.93% (inactive). Regarding `CNC(=O)Oc1cc(C)c(N(C)C)c(C)c1`, the “activation” value is 3.89% (inactive). Consider `CCSC(=O)Cl`, for which the “activation” value was 0.169% [at 94.8 µM] (inactive). Consider `CC(=O)CN(CC(C)=O)N=O`, for which the “activation” value is 0.532% (inactive). As for `COP(=O)(O)OC`, the “activation” value was 0.848% [at 94.8 µM] (inactive). Turning to `NCC1(CC(=O)O)CCCCC1`, the “activation” value is 0.656% (inactive). In the case of `Cn1c(CCCC(=O)O)nc2cc(N(CCCl)CCCl)ccc21`, the “activation” value is 0.554% (inactive).

Turning to `Cl/C=C/CCl`, the “activation” value is -1.78% [at 94.8 µM] (inactive). Turning to `O=C(O)CBr`, the “activation” value was -0.0075% (inactive). For the compound `CC(O)CCl` (stereo not given), the “activation” value was -0.824% (inactive). As for `CCCC[N+](=O)[O-]`, the “activation” value was -1.28% (inactive). Turning to `COC(=O)[C@@H](N)CCCN/C(N)=N/[N+](=O)[O-]`, the “activation” value was -0.251% (inactive). Regarding `CCOC(=O)Nc1cccc(OC(=O)Nc2ccccc2)c1`, the Potency is 27.3 µM (active). Consider `C[C@H](N)C(=O)c1ccccc1`, for which the “activation” value was 5.4% [at 94.8 µM] (inactive). Take `[O-][Br+2]([O-])O`: the “activation” value was 3.03% (inactive). Same read-out and setting: then `Cc1ccc(Cl)c(O)c1`, with -1.19% (inactive); and `CCOP(=S)(OCC)Oc1ccc(Cl)cc1Cl`, with -9.25% (inactive). Regarding `CCCCCCCCSC(=O)Oc1cc(Cl)nnc1-c1ccccc1`, the “activation” value was -1.25% (inactive). Still for that read-out and setting: then `O=C(Cl)/C=C/C(=O)Cl`, with -0.236% [at 94.8 µM] (inactive); and `CCOC(=O)CCl`, with 4.71% (inactive); and `CN(C)CCN(C)C`, with 0.544% (inactive). Take `O=C1CCCCC1Cl` (stereo not given): the “activation” value is 0.327% [at 94.8 µM] (inactive). Take `BrCC1CO1` (stereo not given): the “activation” value was -1.01% [at 94.8 µM] (inactive). As for `CCCOc1nn(C(=O)NS(=O)(=O)c2ccccc2C(=O)OC)c(=O)n1C`, the “activation” value is 0.26% (inactive). Take `O=C(O)C(Br)(Br)Br`: the “activation” value is 0.104% (inactive).

As for `O=[N+]([O-])c1cccc(CCl)c1`, the “activation” value is -0.671% [at 94.8 µM] (inactive). On to `C[C@H](CN1CCOCC1)C(C(=O)N1CCCC1)(c1ccccc1)c1ccccc1`, for which the “activation” value is -8.66% [at 94.8 µM] (inactive).
